Experimental data as given in PubChem BioAssay (Tox21).
“And” between values parts separate entries of the source, which are not always exact repeats. Equal values may be shown once. Inconclusive results are not listed. Where a structure was tested more than once in an assay, its records may differ in their call. The source made the active and inactive calls. Unless noted, calls follow the shape of the dose curve; as a rule, active = well fitted curve in the direction sought with a large enough effect in the repeat runs; inconclusive = weak or mixed curves; inactive = no such curve, though single readings can be large; an effect the other way counts as inactive or inconclusive.

Experiments:
[1] = qHTS assay to identify small molecule antagonists of the thyroid receptor (TR) signaling pathway - cell viability counter screen (AID 743064); also: nearly all actives have a fitted effect of over 50% in size
In short: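 Viability of T3-stimulated (1 nM final) GH3.TRE-Luc cells is measured by CellTiter-Fluor fluorescence after 23.5 h compound exposure at 37 °C plus 30 min reagent incubation.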

[2] = qHTS assay to identify small molecule antagonists of the thyroid receptor (TR) signaling pathway (AID 743065); also: series mostly up to about 70 µM; nearly all actives have a fitted effect of over 55% in size
In short: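 GH3.TRE-Luc rat pituitary cells (two TREs driving luciferase) were dosed with compound, then stimulated with 1 nM T3 (final) for 23.5 h at 37 C. ONE-Glo luminescence was the read-out, with CellTiter-Fluor fluorescence as the cytotoxicity counter-screen.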

[3] = tested on: thyroid hormone receptor (rat, GH3 cells); assay: qHTS assay to identify small molecule agonists of the thyroid receptor (TR) signaling pathway (AID 743066; calls by dose curve)
[4] = qHTS assay to identify small molecule antagonists of the estrogen receptor alpha (ER-alpha) signaling pathway - cell viability counter screen (AID 743074; calls by dose curve; also: nearly all actives have a fitted effect of over 45% in size; also: potency is read from the fitted curve at half-maximal effect)
[5] = qHTS assay to identify small molecule antagonists of the estrogen receptor alpha (ER-alpha) signaling pathway using the BG1 cell line - cell viability counter screen (AID 743081);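 also: compound given together with 17beta-estradiol as the ER stimulus; series mostly up to about 70 µM; nearly all actives have a fitted effect of over 45% in size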
Aromatase (Homo sapiens) = Aromatase (Homo sapiens) (UniProt P11511); assay: qHTS assay to identify aromatase inhibitors (AID 743083); also: series mostly up to about 70 µM; nearly all actives have a fitted effect of over 55% in size
[6] = qHTS assay to identify aromatase inhibitors - cell viability counter screen (AID 743084);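 also: cells stimulated with testosterone during compound exposure; nearly all actives have a fitted effect of over 55% in size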
[7] = biological target: Aryl hydrocarbon receptor (Homo sapiens) (UniProt P35869); assay: qHTS assay to identify small molecule that activate the aryl hydrocarbon receptor (AhR) signaling pathway (AID 743085);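 also: HG2L7.5c1 human HepG2 liver cells with stably integrated DRE-driven firefly reporter; series mostly up to about 70 µM; nearly all actives have a fitted effect of over 15% in size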
In short: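 A multiplexed format paired cell viability (CellTiter-Fluor fluorescence) with AhR-dependent luciferase output (ONE-Glo luminescence) in the same wells of HepG2 DRE-luc cells after 24 h compound exposure at 37C.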

[8] = qHTS assay to identify small molecule that activate the aryl hydrocarbon receptor (AhR) signaling pathway - cell viability counter screen (AID 743086);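 also: HepG2 liver cells carrying the AhR DRE luciferase reporter; series mostly up to about 70 µM; nearly all actives have a fitted effect of over 45% in size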
In short: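 HepG2-AhR-luc (HG2L7.5c1) cells, 4000/well, treated 24 h at 37 C with compound; viability measured as CellTiter-Fluor fluorescence after 30 min in the same wells as the luciferase read.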

[9] = biological target: Peroxisome proliferator-activated receptor gamma (Homo sapiens) (UniProt P37231); assay: qHTS assay to identify small molecule agonists of the peroxisome proliferator-activated receptor gamma (PPARg) signaling pathway (AID 743094; active = well fitted activation curve with a large enough effect in the signal ratio in the repeat runs, not every such curve was filed as active; the % refers to the signal ratio)
In short: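 Cell-based bla reporter, HEK293H background, PPARg-driven UAS. Pre-incubation 5 h, 37C, 5% CO2. Compound 17 h, 37C. Substrate 1 h RT; fluorescence.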

[10] = biological target: Peroxisome proliferator-activated receptor gamma (Homo sapiens) (UniProt P37231); assay: qHTS assay to identify small molecule antagonists of the peroxisome proliferator-activated receptor gamma (PPARg) signaling pathway (AID 743191; calls by dose curve; also: series mostly up to about 63 µM; nearly all actives have a fitted effect of over 30% in size)
In short: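 GeneBLAzer PPARg UAS-bla HEK293H cells, 5 h post-plating, exposed to compounds 17 h at 37C. LiveBLAzer B/G FRET substrate added for 1 h at room temperature; beta-lactamase reporter read by fluorescence intensity.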

[11] = qHTS assay to identify small molecule antagonists of the peroxisome proliferator-activated receptor gamma (PPARg) signaling pathway - cell viability counter screen (AID 743194); also: nearly all actives have a fitted effect of over 55% in size
In short: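 Cytotoxicity counter screen in PPARg-bla HEK293H cells, same wells as reporter assay. Compounds plus 50 nM rosiglitazone (final) for 17 h at 37 C, then viability read by CellTiter-Glo luminescence.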

[12] = qHTS assay for small molecule agonists of the antioxidant response element (ARE) signaling pathway (AID 743202; active = well fitted activation curve with a large enough effect in the signal ratio in the repeat runs, not every such curve was filed as active; the % refers to the signal ratio)
In short: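 HepG2 ARE-bla cells; 16 h treatment at 37 C; FRET-based beta-lactamase fluorescence read after 2 h substrate incubation at room temperature.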

[13] = qHTS assay for small molecule activators of the heat shock response signaling pathway - cell viability counter screen (AID 743209); also: nearly all actives have a fitted effect of over 50% in size
In short: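 Same-well multiplex: after 2.5 h room-temperature incubation with LiveBLAzer B/G substrate and fluorescence reading, CellTiter-Glo reagent was added to HSE-bla HeLa cells that had received compound for 5 h at 37 C; luminescence read after 30 min.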

[14] = qHTS assay for small molecule agonists of the antioxidant response element (ARE) signaling pathway - cell viability counter screen (AID 743203; calls by dose curve; also: nearly all actives have a fitted effect of over 55% in size)
In short: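 Measured in the same wells as the beta-lactamase ARE reporter, this read-out is CellTiter-Glo luminescence from HepG2 ARE-bla cells given compounds for 16 hrs.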

[15] = qHTS assay for small molecule activators of the heat shock response signaling pathway (AID 743210; active = well fitted activation curve with a large enough effect in the signal ratio in the repeat runs, with a control signal flat, not every such curve was filed as active; the % refers to the signal ratio;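 also: HeLa cells with beta-lactamase reporter driven by heat shock elements; series mostly up to about 63 µM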)
In short: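 Following overnight attachment, HSE-bla HeLa cells received test compounds for 5 h at 37 C; beta-lactamase activity was then detected via FRET substrate fluorescence.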

[16] = biological target: Estrogen receptor (Homo sapiens) (UniProt P03372); assay: qHTS assay to identify small molecule antagonists of the estrogen receptor alpha (ER-alpha) signaling pathway (AID 743069; active = well fitted curve in the direction sought with a large enough effect in the signal ratio in the repeat runs, not every such curve was filed as active; the % refers to the signal ratio)
In short: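 In this cell-based reporter format, GripTite HEK293 cells harbouring ER-alpha-UAS-bla were grown overnight with 2% charcoal-stripped FBS, dosed with DMSO-dissolved compounds, then challenged with 17beta-estradiol. After 18 hr at 37C, beta-lactamase activity was detected by FRET fluorescence.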

[17] = biological target: Estrogen receptor (Homo sapiens) (UniProt P03372); assay: qHTS assay to identify small molecule agonists of the estrogen receptor alpha (ER-alpha) signaling pathway (AID 743075; calls by dose curve)
[18] = biological target: Estrogen receptor (Homo sapiens) (UniProt P03372); assay: qHTS assay to identify small molecule agonists of the estrogen receptor alpha (ER-alpha) signaling pathway using the BG1 cell line (AID 743079); also: nearly all actives have a fitted effect of over 20% in size; also: potency is read from the fitted curve at half-maximal effect
[19] = qHTS assay to identify small molecule antagonists of the estrogen receptor alpha (ER-alpha) signaling pathway using the BG1 cell line (AID 743080; calls by dose curve;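 also: BG1 cells stimulated with 17beta-estradiol alongside compound; series mostly up to about 70 µM; nearly all actives have a fitted effect of over 25% in size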)
In short: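 Endogenous full-length ER-alpha in BG1-Luc-4E2 cells drives a stably integrated 4×ERE luciferase gene; compounds were tested against 17beta-estradiol over 21.5 h, with luminescence and multiplexed viability fluorescence recorded.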

Measured: Potency

Sequence of Aryl hydrocarbon receptor (Homo sapiens) (P35869 whole entry, looked up): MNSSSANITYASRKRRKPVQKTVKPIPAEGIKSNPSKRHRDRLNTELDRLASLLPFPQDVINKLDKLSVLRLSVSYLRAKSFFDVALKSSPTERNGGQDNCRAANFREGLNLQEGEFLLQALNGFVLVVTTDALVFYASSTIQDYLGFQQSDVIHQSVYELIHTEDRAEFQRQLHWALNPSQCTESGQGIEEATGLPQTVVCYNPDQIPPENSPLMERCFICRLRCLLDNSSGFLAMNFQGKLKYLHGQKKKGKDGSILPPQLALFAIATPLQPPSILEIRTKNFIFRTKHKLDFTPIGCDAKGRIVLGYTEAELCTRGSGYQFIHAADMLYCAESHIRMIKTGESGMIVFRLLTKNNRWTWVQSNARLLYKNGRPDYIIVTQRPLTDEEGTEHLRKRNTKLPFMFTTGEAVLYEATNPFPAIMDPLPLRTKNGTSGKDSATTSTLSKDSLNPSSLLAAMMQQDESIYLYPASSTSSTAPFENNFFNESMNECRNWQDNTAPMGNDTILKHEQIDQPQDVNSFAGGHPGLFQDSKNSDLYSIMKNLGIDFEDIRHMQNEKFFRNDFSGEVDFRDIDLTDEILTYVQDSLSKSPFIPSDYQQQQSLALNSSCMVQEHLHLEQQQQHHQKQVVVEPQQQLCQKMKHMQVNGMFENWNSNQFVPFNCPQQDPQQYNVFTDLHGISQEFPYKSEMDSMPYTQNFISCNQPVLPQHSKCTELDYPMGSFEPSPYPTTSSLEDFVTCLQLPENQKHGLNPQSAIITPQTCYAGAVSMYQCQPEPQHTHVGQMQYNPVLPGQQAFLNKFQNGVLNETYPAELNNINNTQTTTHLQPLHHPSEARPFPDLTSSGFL
Sequence of Aromatase (Homo sapiens) (P11511 whole entry, looked up): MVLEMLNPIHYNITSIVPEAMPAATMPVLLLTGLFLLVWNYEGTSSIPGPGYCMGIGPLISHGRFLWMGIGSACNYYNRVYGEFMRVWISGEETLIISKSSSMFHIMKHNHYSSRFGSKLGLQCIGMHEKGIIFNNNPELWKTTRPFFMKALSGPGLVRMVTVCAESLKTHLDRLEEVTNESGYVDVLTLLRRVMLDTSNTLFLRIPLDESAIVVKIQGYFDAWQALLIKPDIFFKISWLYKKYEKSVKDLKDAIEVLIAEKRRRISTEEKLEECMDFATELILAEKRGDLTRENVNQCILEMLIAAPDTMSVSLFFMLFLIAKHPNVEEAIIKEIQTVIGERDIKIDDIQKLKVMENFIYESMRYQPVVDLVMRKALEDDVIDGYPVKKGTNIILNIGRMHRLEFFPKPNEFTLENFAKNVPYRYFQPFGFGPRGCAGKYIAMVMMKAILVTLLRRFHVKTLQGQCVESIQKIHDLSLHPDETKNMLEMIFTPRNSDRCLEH
Sequence of Estrogen receptor (Homo sapiens) (P03372 whole entry, looked up): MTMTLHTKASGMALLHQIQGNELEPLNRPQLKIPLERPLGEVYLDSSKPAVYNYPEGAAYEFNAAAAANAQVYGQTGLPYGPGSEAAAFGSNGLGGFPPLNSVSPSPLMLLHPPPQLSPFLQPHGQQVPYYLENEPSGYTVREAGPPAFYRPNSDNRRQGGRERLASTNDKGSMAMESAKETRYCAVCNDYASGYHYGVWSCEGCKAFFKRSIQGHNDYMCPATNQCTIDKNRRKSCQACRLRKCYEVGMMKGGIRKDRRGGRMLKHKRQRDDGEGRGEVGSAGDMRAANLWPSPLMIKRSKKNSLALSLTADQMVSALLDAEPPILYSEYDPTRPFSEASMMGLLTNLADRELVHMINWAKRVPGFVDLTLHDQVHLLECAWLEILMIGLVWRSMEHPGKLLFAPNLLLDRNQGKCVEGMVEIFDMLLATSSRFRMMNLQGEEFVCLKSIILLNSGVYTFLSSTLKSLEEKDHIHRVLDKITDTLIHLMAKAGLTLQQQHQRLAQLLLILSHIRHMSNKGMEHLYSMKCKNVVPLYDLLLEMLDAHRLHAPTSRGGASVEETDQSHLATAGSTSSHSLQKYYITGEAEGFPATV
Sequence of Peroxisome proliferator-activated receptor gamma (Homo sapiens) (P37231 whole entry, looked up): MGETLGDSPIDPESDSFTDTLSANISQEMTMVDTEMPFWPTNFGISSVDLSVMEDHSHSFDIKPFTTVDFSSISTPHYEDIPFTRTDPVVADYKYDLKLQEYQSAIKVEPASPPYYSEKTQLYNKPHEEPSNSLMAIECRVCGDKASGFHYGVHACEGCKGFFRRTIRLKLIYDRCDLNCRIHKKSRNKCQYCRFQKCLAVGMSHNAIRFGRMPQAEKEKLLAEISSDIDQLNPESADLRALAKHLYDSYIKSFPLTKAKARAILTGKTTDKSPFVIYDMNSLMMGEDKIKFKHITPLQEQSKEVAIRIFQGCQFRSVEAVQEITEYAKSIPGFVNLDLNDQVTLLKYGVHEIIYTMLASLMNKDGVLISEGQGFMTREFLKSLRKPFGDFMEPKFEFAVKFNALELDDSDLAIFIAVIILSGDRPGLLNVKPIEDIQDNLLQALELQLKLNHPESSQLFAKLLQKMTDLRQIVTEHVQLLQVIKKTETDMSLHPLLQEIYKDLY

CC(C)[C@@H]1CC[C@@H](C)C[C@H]1O
inactive: [1] | [2] | [3] | [4] | [5] | Aromatase (Homo sapiens) | [6] | [7] | [8] | [9] | [10] | [11] | [12] | [13]

OCCc1ccccc1
inactive: [1] | [2] | [3] | [4] | [5] | Aromatase (Homo sapiens) | [6] | [7] | [8] | [9] | [10] | [11] | [12] | [14] | [13] | [15]

NC(=O)c1cnccn1
inactive: [1] | [16] | [4] | [17] | [18] | [19] | [5] | Aromatase (Homo sapiens) | [6] | [7] | [8] | [9] | [10] | [11] | [12] | [14] | [13] | [15]

NC(=O)NC1NC(=O)NC1=O (configuration not stated)
inactive: [1] | [2] | [3] | [4] | [5] | Aromatase (Homo sapiens) | [6] | [7] | [8] | [9] | [10] | [12] | [13] | [15]

CNC[C@H](O)c1cccc(O)c1
inactive: [1] | [2] | [3] | [5] | Aromatase (Homo sapiens) | [6] | [7] | [8] | [12] | [13]
inactive and 3.89 µM (active): [4]

CCOc1ccc(NC(=O)CC(C)O)cc1 (configuration not stated)
inactive: [1] | [2] | [3] | [4] | [5] | Aromatase (Homo sapiens) | [6] | [7] | [8] | [9] | [10] | [11] | [12] | [14] | [13] | [15]

COc1c2occc2cc2ccc(=O)oc12
inactive: [5] | [8] | [11] | [12] | [14] | [13]
inactive and 1.74 µM (active): [4]

CCCCOC(=O)CC(CC(=O)OCCCC)(OC(C)=O)C(=O)OCCCC
inactive: [1] | [3] | [4] | [5] | Aromatase (Homo sapiens) | [6] | [7] | [8] | [9] | [10] | [11] | [12] | [14] | [13] | [15]

CCCN(CCC)S(=O)(=O)c1ccc(C(=O)O)cc1
inactive: [1] | [2] | [3] | [4] | [5] | Aromatase (Homo sapiens) | [6] | [7] | [8] | [9] | [10] | [12] | [13] | [15]

O=C(O)c1cccnc1
inactive: [1] | [2] | [3] | [4] | [5] | Aromatase (Homo sapiens) | [6] | [7] | [8] | [11] | [12] | [14] | [13] | [15]

O=C(C1CCCCC1)N1CC(=O)N2CCc3ccccc3C2C1 (configuration not stated)
inactive: [1] | [2] | [3] | [4] | [5] | Aromatase (Homo sapiens) | [6] | [7] | [8] | [9] | [10] | [12] | [13] | [15]

O=C(O)CCCCCCCC(=O)O
inactive: [1] | [2] | [3] | [4] | [5] | Aromatase (Homo sapiens) | [6] | [7] | [8] | [9] | [10] | [12] | [13] | [15]

C/C=C/c1ccc(OC)cc1
inactive: [1] | [2] | [3] | [4] | [5] | Aromatase (Homo sapiens) | [6] | [7] | [8] | [9] | [11] | [12] | [13] | [15]

O=C(O)/C=C\C(=O)O
inactive: [11] | [12] | [14] | [13] | [15]

Nc1ccc(O)c(C(=O)O)c1
inactive and 68.6 µM (active): [18]
inactive: [1] | [16] | [4] | [17] | [19] | [5] | Aromatase (Homo sapiens) | [6] | [7] | [8] | [9] | [10] | [11] | [12] | [13] | [15]

C[C@]12C=CC(=O)C=C1CC[C@@H]1[C@@H]2[C@@H](O)C[C@@]2(C)[C@H]1CC[C@]2(O)C(=O)CO
inactive: [1] | [2] | [3] | [4] | [17] | [18] | [5] | Aromatase (Homo sapiens) | [6] | [7] | [8] | [11] | [12] | [13] | [15]

O=C(c1ccccc1)c1ccccc1
inactive: [1] | [4] | [5] | Aromatase (Homo sapiens) | [6] | [7] | [8] | [12] | [14] | [13] | [15]

O=C1NC(=O)c2ccccc21
inactive: [1] | [2] | [3] | [4] | [5] | Aromatase (Homo sapiens) | [6] | [7] | [8] | [9] | [10] | [12] | [14] | [13] | [15]

Nc1ccc(S(=O)(=O)c2ccc(N)cc2)cc1
inactive: [2] | [3] | [16] | [4] | [17] | [18] | [19] | [5] | Aromatase (Homo sapiens) | [6] | [7] | [8] | [9] | [10] | [11] | [12] | [13] | [15]
